# Where a name gives a salt, the structure may show the parent alone. ± gives the standard deviation of the averaged measurements.
# What was measured:
# Assay in all cases: cell viability (% of vehicle); higher = less cytotoxic
# Settings in all cases: 10 µM; 72 h
# HCI01 = system: HCI01 (cells of a triple-negative basal-like breast cancer xenograft)
# HCI03 = system: HCI03 (cells of an ER-positive luminal breast cancer xenograft)
# HCI09 = system: HCI09 (cells of a triple-negative luminal androgen receptor type breast cancer xenograft)
# HCI11 = system: HCI11 (cells of an ER-positive luminal breast cancer xenograft)
# HCI13 = system: HCI13 (cells of an ER-positive luminal breast cancer xenograft)
# HCI16 = system: HCI16 (cells of a triple-negative basal-like breast cancer xenograft)
# UCD52 = system: UCD52 (cells of a triple-negative basal-like breast cancer xenograft)
# WHIM2 = system: WHIM2 (cells of a triple-negative basal-like breast cancer xenograft)
# WHIM30 = system: WHIM30 (cells of a triple-negative basal-like breast cancer xenograft)
# 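Further: PDX cells carrying CMV promoter-driven luciferase, viability read as total photon flux per second by IVIS imaging following D-luciferin, vehicle control 0.1% DMSO.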
SMILES,cell viability (HCI01),cell viability (HCI03),cell viability (HCI09),cell viability (HCI11),cell viability (HCI13),cell viability (HCI16),cell viability (UCD52),cell viability (WHIM2),cell viability (WHIM30)
CC1=NN(c2ccccc2)C(=O)C1 [Edaravone],80.8 ± 11,108,91.7 ± 13,100,99.37 ± 0.89,113,87.9 ± 16,83.1 ± 24,130 ± 10
CN1C2CCCC1CC(NC(=O)c1nn(C)c3ccccc13)C2 (stereo not given) [Granisetron],112 ± 1.8,119,108 ± 9.4,81.8,108 ± 12,89.3,105 ± 4.6,110 ± 28,133 ± 31
C=CC1=C(C(=O)O)N2C(=O)C(NC(=O)C(=NO)c3csc(N)n3)C2SC1 (stereo not given) [Cefdinir],96.2 ± 11,138,107 ± 6.3,120,130 ± 4.8,121,96.6 ± 12,98.1 ± 22,114 ± 8
O=C1C(CCC(O)c2ccc(F)cc2)C(c2ccc(O)cc2)N1c1ccc(F)cc1 (stereo not given) [Ezetimibe],109 ± 6.1,102,86.6 ± 20,92.5,121 ± 3.4,97.3,81.4 ± 3.2,96 ± 5.4,100 ± 5.3
O=C([O-])C(O)C(O)C(O)C(O)C(O)CO.O=C([O-])C(O)C(O)C(O)C(O)C(O)CO.[Ca+2] (stereo not given) [Calcium Gluceptate],134 ± 3.3,162,112 ± 4.9,127,110 ± 8.2,124,87.2 ± 13,109 ± 3.2,141 ± 8.1
CCn1cc(C(=O)O)c(=O)c2cc(F)c(N3CCNCC3)nc21 [Enoxacin (Penetrex)],101 ± 5.7,144,102 ± 13,109,104 ± 12,91,79.6 ± 0.81,85.5 ± 12,98.8 ± 2.7
Cc1ccc(Nc2nccc(N(C)c3ccc4c(C)n(C)nc4c3)n2)cc1S(N)(=O)=O.Cl [Pazopanib Hydrochloride],123 ± 20,101,77.01 ± 0.6,96.8,75.6 ± 13,134,94.9 ± 13,127 ± 32,76.7 ± 5.5
COc1cc(NC(C)CCCN)c2ncccc2c1.O=P(O)(O)O.O=P(O)(O)O (stereo not given) [Primaquine Diphosphate],56.3 ± 9.8,95.2,29.3 ± 9.9,49,68.2 ± 11,116,75.7 ± 10,70.5 ± 11,112 ± 1.8
NS(=O)(=O)Cc1noc2ccccc12 [Zonisamide],96.13 ± 0.4,136,90 ± 5,108,117 ± 18,99.1,130 ± 16,92.9 ± 7.1,129 ± 3.9
COc1nc(C)cnc1NS(=O)(=O)c1cccnc1-c1ccc(-c2nnco2)cc1 [Zibotentan (ZD4054)],122 ± 15,116,105 ± 9.6,117,125 ± 12,125,97.9 ± 1.1,85.7 ± 3.5,139 ± 6.9
OC(CCCN1CCCCC1)(c1ccccc1)c1ccccc1 [Diphenidol HCl],117 ± 19,139,107 ± 12,82.5,88.1 ± 2.6,118,101 ± 25,108 ± 9.6,113 ± 11
Cc1nccn1CC1CCc2c(c3ccccc3n2C)C1=O.Cl (stereo not given) [Ondansetron HCl],126 ± 18,123,93.6 ± 9.8,111,96.7 ± 2.7,104,80.3 ± 1,83.9 ± 22,128 ± 9.2
Nc1ccn(C2CSC(CO)O2)c(=O)n1 (stereo not given) [Lamivudine],106 ± 17,130,94.9 ± 7.3,107,124 ± 7.9,95.2,87.7 ± 6.8,94.3 ± 11,84.4 ± 12
CN(C)CCC(c1ccc(Br)cc1)c1ccccn1.O=C(O)C=CC(=O)O (stereo not given) [Brompheniramine hydrogen maleate],119 ± 19,117,103 ± 1.9,99.5,142 ± 4.6,118,74.9 ± 2.3,97.9 ± 3.3,113.4 ± 1.1
[I-].[K+] [Potassium Iodide],98.5 ± 37,134,97 ± 8.2,97.4,169 ± 3.2,127,102 ± 6.1,82 ± 5.4,121 ± 7.5
c1ccc2[nH]c(-c3cscn3)nc2c1 [Thiabendazole],148 ± 9.3,160,82.8 ± 82,162,162 ± 8.2,119,167 ± 15,120 ± 13,102.2 ± 0.2
N=C(N)c1ccc(OCCCCCOc2ccc(C(=N)N)cc2)cc1.O=S(=O)(O)CCO.O=S(=O)(O)CCO [Pentamidine isethionate],98.1 ± 3.2,104,27.495 ± 0.0084,74.7,180 ± 61,87.7,91.2 ± 2.3,85.2 ± 19,113 ± 7.6
CN(C)CCC(c1ccc(Cl)cc1)c1ccccn1.O=C(O)C=CC(=O)O (stereo not given) [Chlorpheniramine Maleate],157 ± 40,115,108 ± 13,97,178 ± 38,126,79.7 ± 2.5,82.8 ± 11,127 ± 12
Nc1nc(N)nc(-c2cc(Cl)ccc2Cl)n1 [Irsogladine],92.7 ± 5.9,113,91.9 ± 16,89.7,102 ± 18,108,107 ± 4.4,114 ± 4.4,76.4 ± 4.1
O=C(O)CCNC(=O)c1ccccc1 [Betamipron],121 ± 22,105,87.5 ± 28,98.2,69.8 ± 10,98.9,99.9 ± 9.4,101 ± 11,108 ± 4.5

# From the supplement of paper PMC6992640
